PubChem BioAssay AID504854 (Southern Research Specialized Biocontainment Screening …, 2011)
Results with a measured potency or affinity are listed apart. Active and inactive are the calls of the source. The rule behind the calls is not given here.

Assay: Vero cell cytotoxicity, dose response, cytotoxicity control for M. tuberculosis growth inhibitor project, Vero cells, purified and synthesized compounds, set 4 (AID 504854)
Conditions: series mostly up to 100 µM

Row | SMILES | outcome
1 | O=C(CSc1nc2ccccc2c(=O)[nH]1)N1CCOCC1 | inactive
2 | CC[N+](C)(CC)CCCCOc1ccc2c(c1)C(=O)c1cc(OCCCC[N+](C)(CC)CC)ccc1-2 | inactive
3 | COc1ccc(NC(=O)CSc2nc3ccccc3c(=O)[nH]2)cc1 | inactive
4 | Cc1ccc(NC(=O)COC(=O)CCc2c[nH]c3ccccc23)cc1[N+](=O)[O-] | inactive
5 | NC(=O)CSc1nc2ccccc2c(=O)[nH]1 | inactive
6 | CN(C)C(=O)CSc1nc2ccccc2c(=O)[nH]1 | inactive
7 | Cc1nc(SCc2ccccc2Cl)[nH]c(=O)c1C | inactive
8 | COc1cccc(NC(=O)CSc2nc3c(c(=O)[nH]2)CCC3)c1 | inactive
9 | CN1CCC(NC(=O)CSc2nc3ccccc3c(=O)[nH]2)CC1 | inactive
10 | Cc1nc(SCC(=O)NC2CCCC2)[nH]c(=O)c1C | inactive
11 | O=C(CSc1nccc(=O)[nH]1)NC1CCCCC1 | inactive
12 | Cc1cnc(SCC(=O)NC2CCCCC2)[nH]c1=O | inactive
13 | Cn1c(SCC(=O)NC2CCCCC2)nc2ccccc2c1=O | inactive
14 | Nc1c(C(=O)NC2CCCCC2)nsc1C(=O)OCC(=O)NC1CCCCC1 | inactive
15 | Cc1cc(=O)[nH]c(=S)[nH]1 | inactive
16 | CCOC1OC(=O)C(Cl)=C1Nc1ccccc1C (stereo not drawn) | inactive
17 | Cc1cc(=O)[nH]c(SCC(=O)NC2CCCCC2)n1 | inactive

Row | SMILES | outcome
18 | O=C(CSc1ccccn1)NC1CCCCC1 | inactive
19 | COC(=O)c1ccc(CNc2c(N3CCCC3)c(=O)c2=O)cc1 | inactive
20 | CC(C)CCNC(=O)CSc1nc2ccccc2c(=O)[nH]1 | inactive
21 | Cc1c[nH]c(=S)[nH]c1=O | inactive
22 | O=c1[nH]c(=S)[nH]c2ccccc12 | inactive
23 | Cc1nc(SCC(=O)N(C)c2ccccc2)[nH]c(=O)c1C | inactive
24 | Cc1cccc(/C=C/C(=O)c2ccc([N+](=O)[O-])o2)c1 | inactive
25 | Cc1[nH]c(=S)[nH]c(=O)c1C | inactive
26 | CCSc1nc(C)c(C)c(=O)[nH]1 | inactive
27 | CCC(Sc1nc2ccccc2c(=O)[nH]1)C(=O)NC1CCCCC1 (stereo not drawn) | inactive
28 | Cc1nc(SCC(=O)NCCC(C)C)[nH]c(=O)c1C | inactive
29 | Nc1cc(=O)[nH]c(SCC(=O)NC2CCCCC2)n1 | inactive
30 | O=C(CSc1nc2ccccc2c(=O)[nH]1)NC1CCCCC1 | inactive
31 | CCOC(=O)CSc1nc(C)c(C)c(=O)[nH]1 | inactive
32 | O=C(CSc1ncccn1)NC1CCCCC1 | inactive
33 | Cc1nc(SCC(N)=O)[nH]c(=O)c1C | inactive
